The values below come from the supplement of paper PMC10646978.

Structures are written as SMILES. ± gives the standard deviation.

One experiment relates to RAW-Dual (murine macrophage reporter line). Kind of experiment: NF-kB reporter (SEAP) activity fold change vs agonist alone; higher = enhanced NF-kB activity. Conditions: modulator concentration 10 µM; agonist: CpG ODN 1826 0.5 ug/mL. The method, boiled down:
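In 384-well plates holding 50 000 RAW-Dual murine macrophage reporter cells per well, compound at 10 μM final was pre-incubated for 1 hour at 37 °C, after which a PRR agonist was added overnight. Supernatant SEAP read with QUANTI-Blue at 620 nm absorbance reported NF-κB, and Lucia luciferase read with QUANTI-Luc luminescence reported IRF. Fold change values come from dividing each reporter signal by the mean of agonist-only control wells on the same plate, averaged over replicate plates with propagated errors.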
As for `COC(=O)C1=CN(CC2CCCO2)C=C(C(=O)OC)C1c1cccc(Cl)c1` (stereo not given), the NF-kB reporter was 0.59 ± 0.053.
On to `O=C(NCCOc1cccc2cccnc12)c1c(F)cccc1F`, for which the NF-kB reporter came out at 0.911 ± 0.088.
`CCOC(=O)C(C)N(c1ccc(OC)cc1)S(C)(=O)=O` (stereo not given): the NF-kB reporter worked out at 0.99 ± 0.056.
Same read-out and setting: the figure for `CN1C(C(=O)Nc2ccccn2)=C(O)c2ccccc2S1(=O)=O` is 0.654 ± 0.063.
Regarding `Cc1nc(Nc2ncc(C(=O)Nc3c(C)cccc3Cl)s2)cc(N2CCN(CCO)CC2)n1.Cl`, the NF-kB reporter is 0.802 ± 0.035.
As for `O=S(=O)(Oc1cccc2ccccc12)c1ccc(F)cc1`, the NF-kB reporter amounted to 0.832 ± 0.1.
With `O=S(=O)(c1cccc2ccccc12)n1cnc2ccccc21`, the NF-kB reporter was 1.1 ± 0.084.
As for `O=C(NCC1CCCN1c1nccs1)C1CC1` (stereo not given), the NF-kB reporter stood at 0.946 ± 0.045.
As to `O=[N+]([O-])c1cc2c(cc1C=Nc1ccc(O)cc1)OCO2`, the NF-kB reporter worked out at 0.842 ± 0.14.
As for `COc1ccc(Cl)cc1C(=O)NCCc1ccc(S(=O)(=O)NC(=O)NC2CCCCC2)cc1`, the NF-kB reporter is 0.75 ± 0.067.
`O=C(NC(=S)NNc1ccccc1)c1cc2ccccc2oc1=O`: the NF-kB reporter amounted to 1.08 ± 0.23.
On the same count and under the same terms, the result for `COC(=O)C1=C(C)N(C)C(C)=C(C(=O)OC)C1c1cccc(C(F)(F)F)c1` reads 0.884 ± 0.069; that for `CN(C)CCCN1c2ccccc2CCc2ccccc21.Cl`, 0.827 ± 0.069.
On to `O=C(Nc1nc2ccccc2n1CCN1CCOCC1)C1CCCCC1`, for which the NF-kB reporter came out at 1.03 ± 0.1.
As to `COc1ccc(S(=O)(=O)N(CC(=O)Nc2ccccc2F)c2ccc(C)cc2)cc1OC`, the NF-kB reporter amounted to 0.984 ± 0.087.
On to `Cc1ccccc1C(=O)N(Cc1cccnc1)c1nc2c(F)cccc2s1`, for which the NF-kB reporter is 0.288 ± 0.019.
Same read-out and setting: the result for `O=C(NN=Cc1cccc(Cl)c1Cl)c1cc(O)cc(O)c1` reads 1.02 ± 0.084.
With `CC(=O)c1c(C(C)=O)c(C)n(-c2ccccc2N)c1C`, the NF-kB reporter turned out to be 1.04 ± 0.081.
Same read-out and setting: the result for `O=C(NC1CC(=O)N(c2ccc(F)cc2)C1)c1ccc(Cl)cc1` (stereo not given) reads 1.06 ± 0.054; that for `O=C(CN(CCc1ccccc1)S(=O)(=O)c1ccc(Cl)cc1)NCc1ccncc1`, 1.03 ± 0.19.
Consider `N#Cc1c(NC(NC(=O)c2cccs2)C(Cl)(Cl)Cl)sc2c1CCCC2` (stereo not given), for which the NF-kB reporter was 0.669 ± 0.038.
On to `O=C(Nc1nc(CC(=O)N2CCc3ccccc3C2)cs1)c1ccc(Cl)cc1`, for which the NF-kB reporter turned out to be 1.05 ± 0.054.
As for `COC(=O)C1=C(C)N(Cc2ccccc2)C(=O)C1=Cc1ccc(C)cc1`, the NF-kB reporter came to 0.59 ± 0.048.
Take `O=C(Nc1ccc([N+](=O)[O-])cc1Cl)c1cc(Cl)ccc1O` [Prestw-40]: the NF-kB reporter turned out to be 1.12 ± 0.28.
In the case of `CC(=O)Nc1ccc(S(=O)(=O)N2CCC(Oc3cc(C)nc(C)n3)C2)cc1` (stereo not given), the NF-kB reporter was 0.919 ± 0.039.
As for `Cc1cc(-c2ccc(N=Cc3ccc(Cl)c([N+](=O)[O-])c3)c(C)c2)ccc1N=Cc1ccc(Cl)c([N+](=O)[O-])c1`, the NF-kB reporter came out at 1.01 ± 0.056.
Turning to `COc1ccc(C(=O)C=Cc2cc(OC)c(OC)c(OC)c2)c(O)c1`, the NF-kB reporter came to 1.63 ± 0.13.
Still for that read-out and setting: the figure for `COc1cc(-c2nnc(SCc3ccc([N+](=O)[O-])cc3)n2-c2ccccc2)cc(OC)c1OC` is 0.986 ± 0.095; for `CCN(CC)c1ccc2cc(-c3nnc(NCc4ccccc4)s3)c(=O)oc2c1` it is 1.12 ± 0.15.
As for `Cc1cc(C)nc(NS(=O)(=O)c2ccc(NC(=O)C=Cc3cccc4ccccc34)cc2)n1`, the NF-kB reporter was determined as 1.14 ± 0.091.
`COc1cc(C=C2SC(=S)NC2=O)ccc1OCCC(C)C`: the NF-kB reporter worked out at 0.847 ± 0.074.
On the same count and under the same terms, the result for `Cc1[nH]c(/C=C2\C(=O)Nc3ccccc32)c(C)c1CCC(=O)O` reads 0.716 ± 0.18; that for `Cc1cc(C)n(N=Cc2c[nH]c3ccccc23)c(=O)c1C#N`, 1.08 ± 0.18.
As to `CC(=O)c1ccc(NC(=O)CSc2ccc(-c3ccc4c(c3)OCO4)nn2)cc1`, the NF-kB reporter stood at 0.846 ± 0.28.
For `CN(C)CC#CCNC(=O)Nc1ccc(C(F)(F)F)cc1`, the NF-kB reporter stood at 0.935 ± 0.33.
For the molecule `O=C(CCc1csc(NC(=O)c2ccco2)n1)Nc1ccc(Cl)cc1`, the NF-kB reporter turned out to be 0.9 ± 0.069.
Consider `COc1cccc2c1C(=O)c1c(O)c3c(c(O)c1C2=O)C[C@@](O)(C(=O)CO)C[C@@H]3O[C@H]1C[C@H](N)[C@@H](O)[C@H](C)O1.Cl`, for which the NF-kB reporter was determined as 0.114 ± 0.0074.
Regarding `COc1ccc([C@@H]2Sc3ccccc3N(CCN(C)C)C(=O)[C@@H]2OC(C)=O)cc1.Cl`, the NF-kB reporter worked out at 0.958 ± 0.074.
On to `COc1ccc(Cc2nnc(C3CCN(S(C)(=O)=O)CC3)s2)cc1`, for which the NF-kB reporter amounted to 0.978 ± 0.069.
With `CCOc1ccc(OCCCCOc2cccc(C)c2)cc1`, the NF-kB reporter was found to be 0.961 ± 0.094.

The same experiment, now with this note: modulator concentration 10 µM; agonist: LPS 0.1 ug/mL.
Consider `COC(=O)C1=CN(CC2CCCO2)C=C(C(=O)OC)C1c1cccc(Cl)c1` (stereo not given), for which the NF-kB reporter stood at 0.736 ± 0.065.
`O=C(NCCOc1cccc2cccnc12)c1c(F)cccc1F`: the NF-kB reporter was found to be 1.01 ± 0.13.
On to `CCOC(=O)C(C)N(c1ccc(OC)cc1)S(C)(=O)=O` (stereo not given), for which the NF-kB reporter was 0.985 ± 0.071.
Still for that read-out and setting: the figure for `CN1C(C(=O)Nc2ccccn2)=C(O)c2ccccc2S1(=O)=O` is 0.901 ± 0.047; for `Cc1nc(Nc2ncc(C(=O)Nc3c(C)cccc3Cl)s2)cc(N2CCN(CCO)CC2)n1.Cl` it is 1.01 ± 0.12; for `O=S(=O)(Oc1cccc2ccccc12)c1ccc(F)cc1` it is 0.926 ± 0.096.
In the case of `O=S(=O)(c1cccc2ccccc12)n1cnc2ccccc21`, the NF-kB reporter is 1.06 ± 0.11.
On to `O=C(NCC1CCCN1c1nccs1)C1CC1` (stereo not given), for which the NF-kB reporter was 1.02 ± 0.12.
For the molecule `O=[N+]([O-])c1cc2c(cc1C=Nc1ccc(O)cc1)OCO2`, the NF-kB reporter is 1.09 ± 0.17.
On the same count and under the same terms, the result for `COc1ccc(Cl)cc1C(=O)NCCc1ccc(S(=O)(=O)NC(=O)NC2CCCCC2)cc1` reads 0.932 ± 0.056.
The same measure, in the same setting: the figure for `O=C(NC(=S)NNc1ccccc1)c1cc2ccccc2oc1=O` is 1.16 ± 0.15; for `COC(=O)C1=C(C)N(C)C(C)=C(C(=O)OC)C1c1cccc(C(F)(F)F)c1` it is 1.07 ± 0.093.
Take `CN(C)CCCN1c2ccccc2CCc2ccccc21.Cl`: the NF-kB reporter was found to be 1.04 ± 0.1.
With `O=C(Nc1nc2ccccc2n1CCN1CCOCC1)C1CCCCC1`, the NF-kB reporter was 1 ± 0.088.
`COc1ccc(S(=O)(=O)N(CC(=O)Nc2ccccc2F)c2ccc(C)cc2)cc1OC`: the NF-kB reporter was 0.987 ± 0.057.
For `Cc1ccccc1C(=O)N(Cc1cccnc1)c1nc2c(F)cccc2s1`, the NF-kB reporter turned out to be 0.749 ± 0.063.
For the molecule `O=C(NN=Cc1cccc(Cl)c1Cl)c1cc(O)cc(O)c1`, the NF-kB reporter was determined as 0.918 ± 0.092.
Still for that read-out and setting: the figure for `CC(=O)c1c(C(C)=O)c(C)n(-c2ccccc2N)c1C` is 0.992 ± 0.1; for `O=C(NC1CC(=O)N(c2ccc(F)cc2)C1)c1ccc(Cl)cc1` (stereo not given) it is 1.11 ± 0.088.
Consider `O=C(CN(CCc1ccccc1)S(=O)(=O)c1ccc(Cl)cc1)NCc1ccncc1`, for which the NF-kB reporter is 0.976 ± 0.076.
Still for that read-out and setting: the figure for `N#Cc1c(NC(NC(=O)c2cccs2)C(Cl)(Cl)Cl)sc2c1CCCC2` (stereo not given) is 1.13 ± 0.076; for `O=C(Nc1nc(CC(=O)N2CCc3ccccc3C2)cs1)c1ccc(Cl)cc1` it is 1.13 ± 0.09; for `COC(=O)C1=C(C)N(Cc2ccccc2)C(=O)C1=Cc1ccc(C)cc1` it is 0.655 ± 0.05.
As for `O=C(Nc1ccc([N+](=O)[O-])cc1Cl)c1cc(Cl)ccc1O` [Prestw-40], the NF-kB reporter worked out at 0.92 ± 0.052.
Take `CC(=O)Nc1ccc(S(=O)(=O)N2CCC(Oc3cc(C)nc(C)n3)C2)cc1` (stereo not given): the NF-kB reporter was 0.923 ± 0.098.
In the case of `Cc1cc(-c2ccc(N=Cc3ccc(Cl)c([N+](=O)[O-])c3)c(C)c2)ccc1N=Cc1ccc(Cl)c([N+](=O)[O-])c1`, the NF-kB reporter was determined as 1.01 ± 0.073.
Take `COc1ccc(C(=O)C=Cc2cc(OC)c(OC)c(OC)c2)c(O)c1`: the NF-kB reporter was 0.199 ± 0.018.
`COc1cc(-c2nnc(SCc3ccc([N+](=O)[O-])cc3)n2-c2ccccc2)cc(OC)c1OC`: the NF-kB reporter is 0.942 ± 0.053.
Same read-out and setting: the result for `CCN(CC)c1ccc2cc(-c3nnc(NCc4ccccc4)s3)c(=O)oc2c1` reads 1.14 ± 0.072; that for `Cc1cc(C)nc(NS(=O)(=O)c2ccc(NC(=O)C=Cc3cccc4ccccc34)cc2)n1`, 1.14 ± 0.083.
With `COc1cc(C=C2SC(=S)NC2=O)ccc1OCCC(C)C`, the NF-kB reporter is 0.969 ± 0.049.
On to `Cc1[nH]c(/C=C2\C(=O)Nc3ccccc32)c(C)c1CCC(=O)O`, for which the NF-kB reporter is 0.853 ± 0.11.
On to `Cc1cc(C)n(N=Cc2c[nH]c3ccccc23)c(=O)c1C#N`, for which the NF-kB reporter amounted to 0.963 ± 0.099.
On to `CC(=O)c1ccc(NC(=O)CSc2ccc(-c3ccc4c(c3)OCO4)nn2)cc1`, for which the NF-kB reporter came to 1.04 ± 0.096.
Regarding `CN(C)CC#CCNC(=O)Nc1ccc(C(F)(F)F)cc1`, the NF-kB reporter came out at 0.899 ± 0.045.
For `O=C(CCc1csc(NC(=O)c2ccco2)n1)Nc1ccc(Cl)cc1`, the NF-kB reporter is 0.87 ± 0.071.
`COc1cccc2c1C(=O)c1c(O)c3c(c(O)c1C2=O)C[C@@](O)(C(=O)CO)C[C@@H]3O[C@H]1C[C@H](N)[C@@H](O)[C@H](C)O1.Cl`: the NF-kB reporter worked out at 0.0523 ± 0.0041.
On to `COc1ccc([C@@H]2Sc3ccccc3N(CCN(C)C)C(=O)[C@@H]2OC(C)=O)cc1.Cl`, for which the NF-kB reporter worked out at 1.02 ± 0.053.
For `COc1ccc(Cc2nnc(C3CCN(S(C)(=O)=O)CC3)s2)cc1`, the NF-kB reporter came out at 1.04 ± 0.085.
As to `CCOc1ccc(OCCCCOc2cccc(C)c2)cc1`, the NF-kB reporter amounted to 1.11 ± 0.074.
